Source: ChEMBL document CHEMBL3988442, “University of Dundee, Small-Polar-MMV Screening Library” (2021)
The whole screen tested about 48,000 compounds, of which about 13,000 (27%) showed an effect of 50% or more. The list shows a part of the results.

The compounds below were run on Wolbachia pipientis (assay: Anti-Wolbachia Cell-Based Screen). Conditions: 5 µM.
Format: functional
Set-up: scale not given: in the data most compounds retested in dose-response had high values

Going from `Cn1cc(CN2CCn3cc(CNC(=O)C4CCC4)nc3C2)cn1.O=C(O)C(F)(F)F` to `Cn1ccc(C(=O)N2C[C@@H]3CCN(c4cnccn4)C[C@@H]3C2)n1.O=C(O)C(F)(F)F`, the “Percent Effect” value falls from 18.03% to 6.862%.

Compared with `O=C(NCc1nnc2ccccn12)N1CCOC(c2cccs2)C1` (stereo not drawn), `COC[C@H]1CCC[C@]12CN(C(=O)NCc1ccccc1)CCO2` is higher in “Percent Effect” value: -3.405% for the first, 18.34% for the second.

Compared with `COc1ccc(-n2nc(C3CC3)nc2CCn2cnnn2)cc1`, `COc1ccc(N2Cc3n[nH]c(=O)n3C2=O)cc1` is higher in “Percent Effect” value: -7.711% for the first, -0.5114% for the second.

Going from `COC[C@H]1CCC[C@]12CN(CCc1ccccc1)CCO2.O=C(O)C(F)(F)F` to `O=C(O)C(F)(F)F.O=C(c1ccc[nH]1)N1CCO[C@]2(CCC[C@@H]2COc2cccnc2)C1`, the “Percent Effect” value falls from 30.11% to -3.807%.

First: COC[C@@H]1CCC[C@@]12CN(C(=O)N(C)C)CCO2
Second: COCC(=O)N1CCO[C@]2(CCC[C@H]2COC)C1
The “Percent Effect” value of the first is lower: 101.2% for the first, 106.8% for the second.

Compared with `O=C(c1ccno1)N1CCO[C@]2(CCC[C@@H]2COCc2ccncc2)C1`, `O=C(c1ccoc1)N1CCO[C@]2(CCC[C@@H]2COCc2ccncc2)C1` is lower in “Percent Effect” value: -0.3534% for the first, -6.569% for the second.

Going from `COC[C@@H]1CCC[C@@]12CN(C(=O)N1CCCC1)CCO2` to `O=C(N1CCCC1)N1CCCC2(CCN(c3ccsc3)C2=O)C1` (stereo not drawn), the “Percent Effect” value falls from 87.5% to -11.99%.

Going from `Cc1[nH]c2c(F)cccc2c1CC(=O)NCCCNc1cccnc1` to `COC(CNC(=O)CNC(=O)c1ccccc1)c1cccc(Cl)c1` (stereo not drawn), the “Percent Effect” value falls from 12% to -36.87%.

Compared with `Cc1noc(COCC(=O)Nc2ccc(Br)c(C)n2)n1`, `Cc1ccc(C)c(OCC(O)CN(C)CC(=O)Nc2cc(C)on2)c1` (stereo not drawn) is higher in “Percent Effect” value: 11.2% for the first, 16.51% for the second.

First: O=C(c1ccccc1)N1C[C@@H]2CC[C@H](C1)N(C(=O)CN1CCOCC1)C2
Second: CS(=O)(=O)N1C[C@@H]2CC[C@H](C1)N(C(=O)Cn1nc3ccccc3n1)C2
The “Percent Effect” value of the first is lower: -9.595% for the first, 3.871% for the second.

Going from `CCc1nc(CNC(=O)c2ccc(C(C)N3CCCCC3)o2)cc(=O)[nH]1` (stereo not drawn) to `CCOC(=O)NCc1nn(CCN2CCCC2)c(=O)c2ccccc12`, the “Percent Effect” value rises from -0.08952% to 108%.

Going from `CCOC(=O)CC(C)Nc1nc(C2CCCC2)nc2c1cnn2C` (stereo not drawn) to `CCOC(=O)CNc1nc(COC)nc2c1cnn2C`, the “Percent Effect” value rises from -2.112% to 5.543%.

First: COCC1(Nc2nc(C)nc3c2cnn3C)CCCC1
Second: CCCc1nc(NC2(COC)CCCC2)c2cnn(C)c2n1
The “Percent Effect” value of the first is higher: 115.3% for the first, 85.47% for the second.

First: Cn1ncc2c(NCCC34CCCN3CCC4)nc(C3CCCC3)nc21
Second: Cc1nc(NC2(CN3CCCCC3)CCCCC2)c2cnn(C)c2n1
The “Percent Effect” value of the first is lower: 4.055% for the first, 98.05% for the second.

Going from `CCOC(=O)CC1(Nc2nc(C)nc3c2cnn3C)CCCCC1` to `CCOC(=O)CNc1nc(C(C)(C)C)nc2c1cnn2C`, the “Percent Effect” value falls from 107.9% to 2.145%.

Compared with `Cc1nsc(NC(=O)NC2(CN3CCCCC3)CCCCC2)n1`, `CCCc1nc(N(C)CCN2CCCCCC2)c2cnn(C)c2n1` is higher in “Percent Effect” value: 1.448% for the first, 11.67% for the second.

Going from `CCC(Nc1nc(C)nc2c1cnn2C)c1ncnn1CC` (stereo not drawn) to `CCn1c(C)nnc1SCCNc1nc(C)nc2c1cnn2C`, the “Percent Effect” value falls from 13.02% to -4.457%.

Going from `O=C(C1=CCCC1)N1CCC[C@]2(C[C@@H](OCc3ccccn3)CO2)C1.O=C(O)C(F)(F)F` to `Cc1ccc(C(=O)N2CCO[C@H]3[C@@H](OCc4ccccn4)CC[C@@H]32)o1.O=C(O)C(F)(F)F`, the “Percent Effect” value falls from 5.284% to -5.404%.

Compared with `Cc1csc(N2CCN(C(=O)CCC(=O)c3ccc(C)s3)CC2)n1`, `O=C(c1ccc(-n2ccnc2)cc1)N1CCN(c2cnccn2)CC1` is lower in “Percent Effect” value: 7.228% for the first, 1.028% for the second.

Compared with `CCS(=O)(=O)N1CCOC2(COCCN(c3nccs3)C2)C1` (stereo not drawn), `CCS(=O)(=O)N1CCOC2(CCCN(c3cnccn3)C2)C1.O=C(O)C(F)(F)F` (stereo not drawn) is lower in “Percent Effect” value: 11.05% for the first, -12.03% for the second.

Going from `CC(C)c1ccc(S(=O)(=O)NC2CCN(CC(F)(F)F)C2)cc1` (stereo not drawn) to `CC(C)CNC(=O)C1=NOC2(CCN(Cc3ccc(C(C)C)cc3)C2)C1` (stereo not drawn), the “Percent Effect” value rises from 12.82% to 105.9%.

First: COc1cc(CN2CC[C@@H](N3CCCCCC3)[C@H](O)C2)cc(Cl)c1OC
Second: COc1cc(Cl)cc(CN2CCCC(N3CCCC3)C2)c1OC (stereo not drawn)
The “Percent Effect” value of the first is lower: 100.3% for the first, 116% for the second.

First: COc1ccc(CN2CCCC(N3CCCC3)C2)cc1Cn1cncn1 (stereo not drawn)
Second: CC(C)Oc1ccc(CN2CCCC(N3CCOCC3)C2)cc1CO (stereo not drawn)
The “Percent Effect” value of the first is higher: 15.57% for the first, -0.1551% for the second.

Compared with `O[C@@H]1CN(CC2=Cc3cc(Cl)ccc3OC2)CC[C@H]1N1CCCCCC1`, `COc1cc(Cl)cc(CN2CCCC(N3CCOCC3)C2)c1OC` (stereo not drawn) is higher in “Percent Effect” value: 0.906% for the first, 106.9% for the second.

First: COc1ccc(CN2CCCC(n3cccn3)C2)c(Cl)c1OC (stereo not drawn)
Second: COc1cc(CN2CCC(O)(c3ccc(C)cn3)CC2)cc(Cl)c1OC
The “Percent Effect” value of the first is higher: 1.14% for the first, -12.14% for the second.

Going from `Cc1cc(C)c2[nH]c(CN3CCCC(N4CCOCC4)C3)cc(=O)c2c1` (stereo not drawn) to `CCNC(=O)NCc1ccc(CN2CCCC(C)C2)cc1` (stereo not drawn), the “Percent Effect” value falls from 0.1169% to -3.525%.

Compared with `CNC(=O)[C@@H]1COC[C@H]2CN(C(=O)c3ccc(C)c(F)c3)C[C@H]21`, `COC(=O)C1CCN(C(=O)c2ccc(C)c(NS(C)(=O)=O)c2)CC1` is lower in “Percent Effect” value: 1.789% for the first, -2.362% for the second.

First: Cc1ncsc1CN1C[C@H](OCC(C)C)[C@H]2OCCC[C@H]21.O=C(O)C(F)(F)F
Second: CCO[C@@H]1CC[C@H]2[C@H]1OCCN2C(=O)c1ccc(OC)c(F)c1
The “Percent Effect” value of the first is higher: -14.06% for the first, -22.06% for the second.

First: CCO[C@H]1CC[C@H]2[C@H]1OCCN2C(=O)c1nn(C)c2ccccc12
Second: CCO[C@@H]1CC[C@H]2[C@H]1OCCN2C(=O)c1nn(C)c2ccccc12
The “Percent Effect” value of the first is higher: 108.7% for the first, 106.4% for the second.

First: Cc1ccc(CN2CCC3(CC(C(=O)NCC4CC4)=NO3)C2)s1 (stereo not drawn)
Second: O=C(NCC1CC1)C1=NOC2(CCN(Cc3ccsc3)C2)C1 (stereo not drawn)
The “Percent Effect” value of the first is higher: -2.379% for the first, -10.07% for the second.

First: CC(C)CNC(=O)C1=NOC2(CCN(Cc3ccoc3)C2)C1 (stereo not drawn)
Second: COc1ccc(CN2CCC3(CC(C(=O)NCC(C)C)=NO3)C2)cc1 (stereo not drawn)
The “Percent Effect” value of the first is higher: 98.99% for the first, 91.98% for the second.

Compared with `CCc1ccc(CN2CCC3(CC(C(=O)NCC(C)C)=NO3)C2)o1` (stereo not drawn), `O=C(NCC1CC1)C1=NOC2(CCN(Cc3ccc(Cl)c(F)c3)C2)C1` (stereo not drawn) is lower in “Percent Effect” value: 102% for the first, 0.8389% for the second.

Compared with `CCc1ccc(C(NC(=O)CCS(C)(=O)=O)C(C)(C)C)o1` (stereo not drawn), `CC(NC(=O)C(C)(C)C#N)c1ccc(OCC2CC2)c(F)c1` (stereo not drawn) is lower in “Percent Effect” value: 18.74% for the first, 5.136% for the second.

First: CN1CCC(NN2CCN(C)CC2)CC1
Second: COCC(=O)NCc1cc2n(n1)CCCN(CCCC1CCCC1)C2
The “Percent Effect” value of the first is higher: 4.594% for the first, 3.539% for the second.

First: O=C(CSc1ccccc1)Nc1cnn(CC(=O)N2CCCO2)c1
Second: CCn1nc(CNC(=O)C2CCCN(CC(N)=O)C2)c2ccccc21 (stereo not drawn)
The “Percent Effect” value of the first is lower: 2.043% for the first, 4.996% for the second.

First: CCN1CCC2(CC1)c1nc[nH]c1CCN2S(C)(=O)=O
Second: CN(C)C(=O)N1CCCC2(CCN(c3ccsc3)C2=O)C1 (stereo not drawn)
The “Percent Effect” value of the first is higher: -21.15% for the first, -73.81% for the second.

Compared with `COc1ccccc1OCCCc1cc(C)nc(N)n1`, `COc1ccccc1OC1(C(=O)O)CCN(c2cnccn2)CC1` is lower in “Percent Effect” value: -105.6% for the first, -132.5% for the second.

First: CC(=O)NCC(=O)NCC1(O)CCN(c2cnccn2)C1 (stereo not drawn)
Second: Cn1ccc(C(=O)NCC2(O)CCN(c3cnccn3)C2)n1 (stereo not drawn)
The “Percent Effect” value of the first is lower: 78.54% for the first, 120.2% for the second.

Going from `CC(C#N)NS(=O)(=O)c1cccc(C(C)C)c1` (stereo not drawn) to `CN(C)S(=O)(=O)NCCn1nc(-c2ccccc2)n(C)c1=O`, the “Percent Effect” value falls from 0.8918% to -0.1642%.

First: c1ccc(-c2nccc(N3CCc4c(ncn4C4CC4)C3)n2)cc1
Second: O=C1N(c2ccsc2)CCC12CCCN(c1ccccn1)C2 (stereo not drawn)
The “Percent Effect” value of the first is lower: -6.711% for the first, 116.3% for the second.

Compared with `O=C(NCc1nncn1C1CC1)C1(c2ccc(F)cc2)CCCC1`, `O=C(NCC(O)COc1ccc(F)cc1)C1(c2ccc(F)cc2)CC1` (stereo not drawn) is higher in “Percent Effect” value: -0.2127% for the first, 2.033% for the second.

Going from `O=C1N(c2ccsc2)CCC12CCCN(c1ncc(F)cn1)C2` (stereo not drawn) to `O=C(CO)N1CCCC2(CCN(c3ccsc3)C2=O)C1` (stereo not drawn), the “Percent Effect” value falls from 91.96% to -8.553%.

First: O=C(O)C(F)(F)F.O=C(c1ccccn1)N1CCCC2(CCN(c3ccsc3)C2=O)C1 (stereo not drawn)
Second: Cn1nccc1C(=O)N1CCCC2(CCN(c3ccsc3)C2=O)C1 (stereo not drawn)
The “Percent Effect” value of the first is lower: 9.828% for the first, 54.5% for the second.

Compared with `Cc1nocc1C(=O)N1CCCC2(CCN(c3ccsc3)C2=O)C1` (stereo not drawn), `Cc1occc1C(=O)N1CCCC2(CCN(c3ccsc3)C2=O)C1` (stereo not drawn) is lower in “Percent Effect” value: 2.801% for the first, -9.998% for the second.

First: N#Cc1ccc(N2CCCN(CC(N)=O)CC2)cc1
Second: CCNC(=O)NCc1nn(CCN2CCCC2)c(=O)c2ccccc12
The “Percent Effect” value of the first is lower: -2.311% for the first, 106.7% for the second.

First: CC(NC(=O)c1csnn1)c1ccc(OCC2CC2)c(F)c1 (stereo not drawn)
Second: CCN1CC(C(=O)NCc2nn(CC)c3ccccc23)CCC1=O (stereo not drawn)
The “Percent Effect” value of the first is lower: 3.063% for the first, 10.79% for the second.

Compared with `CS(=O)(=O)NCCC(=O)NC1(c2ccc(F)cc2)CCCC1`, `Cc1ccccc1CS(=O)(=O)NCCCN1CCCC1` is lower in “Percent Effect” value: -19.35% for the first, -20.74% for the second.

First: CN(C)S(=O)(=O)NCc1nn(CCN2CCCC2)c(=O)c2ccccc12
Second: COCC(=O)NCc1nn(CCN2CCCC2)c(=O)c2ccccc12
The “Percent Effect” value of the first is lower: 91.81% for the first, 112.1% for the second.

Going from `CCn1nc(CNC(=O)C2CC(=O)N(C3CCCC3)C2)c2ccccc21` (stereo not drawn) to `CCn1nc(CNC(=O)C2CCCN(C(=O)COC)C2)c2ccccc21` (stereo not drawn), the “Percent Effect” value rises from -24.02% to -19.96%.
